Results with a measured potency or affinity are listed apart.
Biological target: Protein translocase subunit SecA (Escherichia coli (strain K12)) (UniProt P10408)
Test: Assay to Identify E. coli SecA ATPase Inhibitors
Assay type: functional
Design: scale not given: direction of the effect not stated beside the values
Details: 30 µM

Chain of Protein translocase subunit SecA (Escherichia coli (strain K12)) (P10408 whole entry): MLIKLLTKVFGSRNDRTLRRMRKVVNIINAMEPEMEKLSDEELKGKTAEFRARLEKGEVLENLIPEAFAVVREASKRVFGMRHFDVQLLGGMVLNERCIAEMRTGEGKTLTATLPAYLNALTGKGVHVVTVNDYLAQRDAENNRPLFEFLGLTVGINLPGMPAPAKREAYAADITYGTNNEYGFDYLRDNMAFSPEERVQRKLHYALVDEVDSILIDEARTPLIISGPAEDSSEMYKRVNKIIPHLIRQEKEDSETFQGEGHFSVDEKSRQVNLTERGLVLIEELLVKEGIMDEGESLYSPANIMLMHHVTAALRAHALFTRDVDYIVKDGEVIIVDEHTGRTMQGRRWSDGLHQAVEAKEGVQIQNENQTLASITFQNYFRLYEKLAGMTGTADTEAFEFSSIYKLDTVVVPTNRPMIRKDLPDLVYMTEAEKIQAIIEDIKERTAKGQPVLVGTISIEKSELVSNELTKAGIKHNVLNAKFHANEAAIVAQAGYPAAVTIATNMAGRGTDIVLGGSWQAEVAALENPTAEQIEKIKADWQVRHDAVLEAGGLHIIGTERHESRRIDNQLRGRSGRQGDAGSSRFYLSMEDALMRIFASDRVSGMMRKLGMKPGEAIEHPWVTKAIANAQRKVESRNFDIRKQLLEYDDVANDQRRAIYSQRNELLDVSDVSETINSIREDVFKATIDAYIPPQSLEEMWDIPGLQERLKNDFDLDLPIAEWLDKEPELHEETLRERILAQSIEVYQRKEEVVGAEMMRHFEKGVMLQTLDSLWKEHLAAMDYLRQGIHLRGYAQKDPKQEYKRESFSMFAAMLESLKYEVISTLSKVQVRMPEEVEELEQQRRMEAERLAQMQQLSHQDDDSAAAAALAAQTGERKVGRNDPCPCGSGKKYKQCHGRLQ

Q: How did the Percent Effect turn out when `CCCNCC1(O)CCCN(Cc2cccc(C)c2)C1=O` (stereo not given) was run?
A: -3.44%

Q: For `COCCC1(CO)CCCN(Cc2ccc(F)c(C)c2)C1` (stereo not given), which Percent Effect is on record?
A: -3.62%

Q: For `Cn1cc(C(=O)N[C@@H]2CN(Cc3cccs3)[C@@H]3CCCO[C@@H]32)cn1`, which Percent Effect is on record?
A: -4.79%

Q: Which Percent Effect does the source give for `Cn1ccnc1-c1cccc(NC(=O)NCCCO)c1` here?
A: -0.628%

Q: For `CC(C)(C)NC(=O)CNC(=O)CCc1ccccc1Br`, which Percent Effect is on record?
A: -3.98%

Q: With `c1ccc(CN2CCCC(c3nccnc3-n3ccnc3)C2)cc1` (stereo not given) as the compound, how does the Percent Effect read?
A: -1.15%

Q: Which Percent Effect does the source give for `COc1ccc2nnc(CCCC(=O)NCCC3=CCCCC3)n2n1` here?
A: -0.326%

Q: For `Cc1cnn(CC2CN(Cc3nc(N)c4ccccc4n3)CCO2)c1` (stereo not given), which Percent Effect is on record?
A: -2.67%

Q: Which Percent Effect does the source give for `O=C(c1ccccn1)N1CCc2nc(-c3cnccn3)nc(O)c2C1` here?
A: 0.65%

Q: With `NCC(c1ccccc1)N1CCc2sccc2C1` (stereo not given) as the compound, how does the Percent Effect read?
A: -1.09%

Q: `Cc1cc(C(=O)N2Cc3ccccc3OC3(CCOCC3)C2)nc(N)n1` was tested. Which Percent Effect did it give?
A: -5.65%

Q: How did the Percent Effect turn out when `CC1=Nc2c(c(=O)[nH]n2C(C)C)C(c2ccccc2)S1` (stereo not given) was run?
A: -5.22%

Q: With `FC(F)(F)c1cc(N2CCc3ncnc(NC4CC4)c3CC2)ncn1` as the compound, how does the Percent Effect read?
A: -1.41%

Q: How did the Percent Effect turn out when `O=C(Nc1ccc(F)cc1F)Nc1c[nH]c(=O)[nH]c1=O` was run?
A: 0.161%

Q: With `Cn1c(Cn2cccn2)nnc1C1CCN(Cc2cccnc2N)CC1` as the compound, how does the Percent Effect read?
A: -8.22%

Q: `Cc1ccc(C2CSCCN2C(=O)C2=CCCC2)o1` (stereo not given) was tested. Which Percent Effect did it give?
A: -5.63%

Q: For `COC(=O)c1cccc(C(=O)N2CCN(c3cccc(C)c3C)CC2)n1`, which Percent Effect is on record?
A: -0.0243%

Q: How did the Percent Effect turn out when `NS(=O)(=O)N1CCc2ccc(NC(=O)Cc3ccc(F)cc3)cc21` was run?
A: -2.62%

Q: How did the Percent Effect turn out when `COc1ccccc1C1CNC(=O)c2nc(-c3cnn(C)c3)[nH]c2C1` (stereo not given) was run?
A: 0.9%

Q: Which Percent Effect does the source give for `O=C1NCCN1C1CCN(Cc2nc(-c3ccoc3)no2)CC1` here?
A: -1.17%

Q: For `Cc1ccc(N2CC3(COCCN(Cc4nccs4)C3)OCC2=O)s1` (stereo not given), which Percent Effect is on record?
A: 4.24%

Q: How did the Percent Effect turn out when `CCOCCCn1c(NC(=O)c2cnn(C)c2)nc2ccccc21` was run?
A: -5.81%

Q: Which Percent Effect does the source give for `CCn1nnc2cc(C(=O)N3CCCC3Cn3cc(C)cn3)ccc21` (stereo not given) here?
A: -1.32%

Q: How did the Percent Effect turn out when `CN(C)CC1CSCCCN1C(=O)c1ccc(C(C)(C)C)cc1` (stereo not given) was run?
A: 2.6%

Q: `CS(=O)(=O)CC(=O)N1C[C@H]2CCC[C@@]2(COCc2ccccn2)C1` was tested. Which Percent Effect did it give?
A: -1.45%

Q: `COc1ccccc1CN(C)C(=O)c1cc(CN2CCC(O)CC2)on1` was tested. Which Percent Effect did it give?
A: -4.25%

Q: `COCC(O)CNC(=O)c1coc(COc2ccc3sc(C)nc3c2)n1` (stereo not given) was tested. Which Percent Effect did it give?
A: -0.0441%

Q: How did the Percent Effect turn out when `CCc1n[nH]c(C2CN(Cc3nccn3CC)CCO2)n1` (stereo not given) was run?
A: -0.0966%

Q: Which Percent Effect does the source give for `COc1ccc(-n2ccc(C(=O)N3CCN(C)CC3C)n2)cc1` (stereo not given) here?
A: -5.91%

Q: For `c1ccc(-c2noc(CNC3CCc4ncnn4C3)n2)nc1` (stereo not given), which Percent Effect is on record?
A: -2.18%

Q: With `Cc1cc(=O)n2ncnc2n1CC(O)c1cc(F)ccc1F` (stereo not given) as the compound, how does the Percent Effect read?
A: -4.1%

Q: `CSc1ccc(C(CNC(=O)C2CC2)N2CCc3sccc3C2)cc1` (stereo not given) was tested. Which Percent Effect did it give?
A: -3.4%

Q: With `CS(=O)(=O)NC[C@H]1OC[C@@H]2CCN(Cc3ccc(F)cc3)C[C@@H]21` as the compound, how does the Percent Effect read?
A: 0.854%

Q: For `COc1ccc(CNC(=O)CNc2cc3c(cc2Cl)OCCCO3)cc1`, which Percent Effect is on record?
A: -3.73%

Q: `CCOCCOc1ccccc1C(=O)N1CCCC(c2ncc[nH]2)C1` (stereo not given) was tested. Which Percent Effect did it give?
A: -3.41%

Q: Which Percent Effect does the source give for `CC(O)CN1CCN(C(=O)c2cc3ccccc3c(=O)[nH]2)CC1` (stereo not given) here?
A: -0.781%

Q: With `CCN1CCC(NC(=O)CN2CCCC2Cn2nc(C)cc2C)CC1` (stereo not given) as the compound, how does the Percent Effect read?
A: -3.31%

Q: Which Percent Effect does the source give for `CCc1ccc(OCC(O)CN2CCN(S(C)(=O)=O)CC2)cc1` (stereo not given) here?
A: -7.02%

Q: With `O=C1CCCN1CC1CN(C(=O)CC2CCCC2)Cc2nccn2C1` (stereo not given) as the compound, how does the Percent Effect read?
A: -4.26%

Q: `Cc1nc(C2CCN(C(=O)c3cccnc3)CC2)c2sccn12` was tested. Which Percent Effect did it give?
A: -1.59%

Biological target: T1, Ubiquitin-activating enzyme e1, putative (Leishmania donovani (strain BPK282A1)) (UniProt E9BSI1)
T1 sequence (whole entry): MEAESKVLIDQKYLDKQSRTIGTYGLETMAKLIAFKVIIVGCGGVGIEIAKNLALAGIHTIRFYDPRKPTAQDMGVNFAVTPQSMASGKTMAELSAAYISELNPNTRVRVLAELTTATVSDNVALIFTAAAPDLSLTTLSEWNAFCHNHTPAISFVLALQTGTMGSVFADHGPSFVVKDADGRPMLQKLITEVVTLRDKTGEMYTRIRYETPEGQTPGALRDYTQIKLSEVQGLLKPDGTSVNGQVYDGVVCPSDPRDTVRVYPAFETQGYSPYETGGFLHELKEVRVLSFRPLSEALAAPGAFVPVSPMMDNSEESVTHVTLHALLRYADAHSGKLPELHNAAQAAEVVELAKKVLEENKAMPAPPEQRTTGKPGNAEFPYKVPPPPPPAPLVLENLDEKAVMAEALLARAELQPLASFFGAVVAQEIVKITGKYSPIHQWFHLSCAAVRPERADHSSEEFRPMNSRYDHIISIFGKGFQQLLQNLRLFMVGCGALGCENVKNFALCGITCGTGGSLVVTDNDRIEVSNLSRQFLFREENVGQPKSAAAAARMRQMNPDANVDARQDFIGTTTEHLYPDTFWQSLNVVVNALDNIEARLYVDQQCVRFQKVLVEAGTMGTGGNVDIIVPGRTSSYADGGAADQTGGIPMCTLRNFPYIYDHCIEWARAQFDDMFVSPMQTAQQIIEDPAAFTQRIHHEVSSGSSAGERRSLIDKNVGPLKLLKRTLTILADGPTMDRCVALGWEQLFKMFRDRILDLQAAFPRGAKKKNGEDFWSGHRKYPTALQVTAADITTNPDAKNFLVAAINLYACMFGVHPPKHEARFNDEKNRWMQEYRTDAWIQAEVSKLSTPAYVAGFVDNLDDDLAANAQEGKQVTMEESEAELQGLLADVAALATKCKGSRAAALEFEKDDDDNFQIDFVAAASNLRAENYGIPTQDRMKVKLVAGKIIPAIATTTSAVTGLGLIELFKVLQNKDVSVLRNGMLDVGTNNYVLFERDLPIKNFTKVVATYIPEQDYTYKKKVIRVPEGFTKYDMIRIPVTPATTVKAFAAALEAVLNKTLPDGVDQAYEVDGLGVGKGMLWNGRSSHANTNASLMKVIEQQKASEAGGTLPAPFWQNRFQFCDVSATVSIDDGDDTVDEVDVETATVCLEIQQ
Test: Leishmania donovani Ubiquitin Activating Enzyme (LdE1)
Assay type: functional
Design: scale not given: direction of the effect not stated beside the values
Details: 30 µM

Q: Which Percent Effect does the source give for `CCCNCC1(O)CCCN(Cc2cccc(C)c2)C1=O` (stereo not given) here?
A: 0%

Q: With `COCCC1(CO)CCCN(Cc2ccc(F)c(C)c2)C1` (stereo not given) as the compound, how does the Percent Effect read?
A: 0%

Q: With `Cn1cc(C(=O)N[C@@H]2CN(Cc3cccs3)[C@@H]3CCCO[C@@H]32)cn1` as the compound, how does the Percent Effect read?
A: 13.3%

Q: `Cn1ccnc1-c1cccc(NC(=O)NCCCO)c1` was tested. Which Percent Effect did it give?
A: 6.94%

Q: With `CC(C)(C)NC(=O)CNC(=O)CCc1ccccc1Br` as the compound, how does the Percent Effect read?
A: 15.3%

Q: `c1ccc(CN2CCCC(c3nccnc3-n3ccnc3)C2)cc1` (stereo not given) was tested. Which Percent Effect did it give?
A: 10.7%

Q: `COc1ccc2nnc(CCCC(=O)NCCC3=CCCCC3)n2n1` was tested. Which Percent Effect did it give?
A: 12%

Q: How did the Percent Effect turn out when `Cc1cnn(CC2CN(Cc3nc(N)c4ccccc4n3)CCO2)c1` (stereo not given) was run?
A: 13%

Q: For `O=C(c1ccccn1)N1CCc2nc(-c3cnccn3)nc(O)c2C1`, which Percent Effect is on record?
A: 12.2%

Q: With `NCC(c1ccccc1)N1CCc2sccc2C1` (stereo not given) as the compound, how does the Percent Effect read?
A: 7.89%

Q: Which Percent Effect does the source give for `Cc1cc(C(=O)N2Cc3ccccc3OC3(CCOCC3)C2)nc(N)n1` here?
A: 17.6%

Q: How did the Percent Effect turn out when `CC1=Nc2c(c(=O)[nH]n2C(C)C)C(c2ccccc2)S1` (stereo not given) was run?
A: 4%

Q: `FC(F)(F)c1cc(N2CCc3ncnc(NC4CC4)c3CC2)ncn1` was tested. Which Percent Effect did it give?
A: 13.3%

Q: For `O=C(Nc1ccc(F)cc1F)Nc1c[nH]c(=O)[nH]c1=O`, which Percent Effect is on record?
A: 10.4%

Q: Which Percent Effect does the source give for `Cn1c(Cn2cccn2)nnc1C1CCN(Cc2cccnc2N)CC1` here?
A: 1.39%

Q: `Cc1ccc(C2CSCCN2C(=O)C2=CCCC2)o1` (stereo not given) was tested. Which Percent Effect did it give?
A: 8.11%

Q: For `COC(=O)c1cccc(C(=O)N2CCN(c3cccc(C)c3C)CC2)n1`, which Percent Effect is on record?
A: 20.8%

Q: Which Percent Effect does the source give for `NS(=O)(=O)N1CCc2ccc(NC(=O)Cc3ccc(F)cc3)cc21` here?
A: 2.74%

Q: For `COc1ccccc1C1CNC(=O)c2nc(-c3cnn(C)c3)[nH]c2C1` (stereo not given), which Percent Effect is on record?
A: 10.8%

Q: With `O=C1NCCN1C1CCN(Cc2nc(-c3ccoc3)no2)CC1` as the compound, how does the Percent Effect read?
A: 5.2%

Q: For `Cc1ccc(N2CC3(COCCN(Cc4nccs4)C3)OCC2=O)s1` (stereo not given), which Percent Effect is on record?
A: 7.79%

Q: Which Percent Effect does the source give for `CCOCCCn1c(NC(=O)c2cnn(C)c2)nc2ccccc21` here?
A: 5.2%

Q: With `CCn1nnc2cc(C(=O)N3CCCC3Cn3cc(C)cn3)ccc21` (stereo not given) as the compound, how does the Percent Effect read?
A: -5.06%

Q: For `CN(C)CC1CSCCCN1C(=O)c1ccc(C(C)(C)C)cc1` (stereo not given), which Percent Effect is on record?
A: 2.6%

Q: With `CS(=O)(=O)CC(=O)N1C[C@H]2CCC[C@@]2(COCc2ccccn2)C1` as the compound, how does the Percent Effect read?
A: 2.7%

Q: Which Percent Effect does the source give for `COc1ccccc1CN(C)C(=O)c1cc(CN2CCC(O)CC2)on1` here?
A: 2.74%

Q: How did the Percent Effect turn out when `COCC(O)CNC(=O)c1coc(COc2ccc3sc(C)nc3c2)n1` (stereo not given) was run?
A: 5.48%

Q: `CCc1n[nH]c(C2CN(Cc3nccn3CC)CCO2)n1` (stereo not given) was tested. Which Percent Effect did it give?
A: 20.8%

Q: With `COc1ccc(-n2ccc(C(=O)N3CCN(C)CC3C)n2)cc1` (stereo not given) as the compound, how does the Percent Effect read?
A: 10.4%

Q: `c1ccc(-c2noc(CNC3CCc4ncnn4C3)n2)nc1` (stereo not given) was tested. Which Percent Effect did it give?
A: -5.41%

Q: With `Cc1cc(=O)n2ncnc2n1CC(O)c1cc(F)ccc1F` (stereo not given) as the compound, how does the Percent Effect read?
A: 18.4%

Q: With `CSc1ccc(C(CNC(=O)C2CC2)N2CCc3sccc3C2)cc1` (stereo not given) as the compound, how does the Percent Effect read?
A: 5.26%

Q: `CS(=O)(=O)NC[C@H]1OC[C@@H]2CCN(Cc3ccc(F)cc3)C[C@@H]21` was tested. Which Percent Effect did it give?
A: 13.3%

Q: `COc1ccc(CNC(=O)CNc2cc3c(cc2Cl)OCCCO3)cc1` was tested. Which Percent Effect did it give?
A: -2.7%

Q: `CCOCCOc1ccccc1C(=O)N1CCCC(c2ncc[nH]2)C1` (stereo not given) was tested. Which Percent Effect did it give?
A: 8.22%

Q: `CC(O)CN1CCN(C(=O)c2cc3ccccc3c(=O)[nH]2)CC1` (stereo not given) was tested. Which Percent Effect did it give?
A: -5.26%

Q: For `CCN1CCC(NC(=O)CN2CCCC2Cn2nc(C)cc2C)CC1` (stereo not given), which Percent Effect is on record?
A: 2.7%

Q: For `CCc1ccc(OCC(O)CN2CCN(S(C)(=O)=O)CC2)cc1` (stereo not given), which Percent Effect is on record?
A: 7.79%

Q: How did the Percent Effect turn out when `O=C1CCCN1CC1CN(C(=O)CC2CCCC2)Cc2nccn2C1` (stereo not given) was run?
A: 7.79%

Q: How did the Percent Effect turn out when `Cc1nc(C2CCN(C(=O)c3cccnc3)CC2)c2sccn12` was run?
A: 1.35%

Reference: ChEMBL document CHEMBL3988442, “University of Dundee, Small-Polar-MMV Screening Library” (2021)
